The record followed here is ChEMBL document CHEMBL1961873, “Compounds: GSK PKIS; Assays: Nanosyn kinase panel” (2012).

In assay [1] the target is T1, Muscle, skeletal receptor tyrosine-protein kinase (Homo sapiens) (UniProt O15146).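 Note: reported value is the mean percent inhibition of MuSK kinase.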
T1 sequence (whole entry): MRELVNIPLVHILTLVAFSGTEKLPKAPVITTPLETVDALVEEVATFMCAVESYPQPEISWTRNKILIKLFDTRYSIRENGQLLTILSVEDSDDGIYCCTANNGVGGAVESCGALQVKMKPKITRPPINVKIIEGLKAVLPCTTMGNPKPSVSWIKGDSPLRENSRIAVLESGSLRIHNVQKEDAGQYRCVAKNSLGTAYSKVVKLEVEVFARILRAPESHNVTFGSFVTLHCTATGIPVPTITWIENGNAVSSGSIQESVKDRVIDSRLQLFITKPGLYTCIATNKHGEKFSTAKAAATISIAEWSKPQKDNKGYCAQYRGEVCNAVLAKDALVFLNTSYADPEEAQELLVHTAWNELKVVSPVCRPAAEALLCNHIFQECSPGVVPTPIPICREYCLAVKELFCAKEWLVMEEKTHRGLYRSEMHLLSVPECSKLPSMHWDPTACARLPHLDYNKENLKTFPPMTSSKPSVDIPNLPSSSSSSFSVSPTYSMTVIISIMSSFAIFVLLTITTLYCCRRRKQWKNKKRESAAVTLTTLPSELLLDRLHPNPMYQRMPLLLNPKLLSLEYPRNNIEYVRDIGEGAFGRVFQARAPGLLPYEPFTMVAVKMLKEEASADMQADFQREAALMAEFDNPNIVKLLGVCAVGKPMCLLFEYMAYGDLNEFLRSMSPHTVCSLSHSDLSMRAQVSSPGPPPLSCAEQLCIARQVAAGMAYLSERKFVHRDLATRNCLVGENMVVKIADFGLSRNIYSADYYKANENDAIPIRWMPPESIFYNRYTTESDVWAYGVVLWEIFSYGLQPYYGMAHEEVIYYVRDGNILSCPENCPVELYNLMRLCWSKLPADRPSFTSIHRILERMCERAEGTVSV
As to conditions: at 1 µM.

Assay [2] concerns the target Platelet-derived growth factor receptor alpha (Homo sapiens) (UniProt P16234). As to conditions: at 0.1 µM.
Assay [3] has the same target. Conditions: at 1 µM.
Assay [4] deals with Platelet-derived growth factor receptor alpha (Homo sapiens), P16234 [D842V]. As to conditions: at 0.1 µM.
Sequence of Platelet-derived growth factor receptor alpha (Homo sapiens), P16234 [D842V] (P16234 whole entry D842V): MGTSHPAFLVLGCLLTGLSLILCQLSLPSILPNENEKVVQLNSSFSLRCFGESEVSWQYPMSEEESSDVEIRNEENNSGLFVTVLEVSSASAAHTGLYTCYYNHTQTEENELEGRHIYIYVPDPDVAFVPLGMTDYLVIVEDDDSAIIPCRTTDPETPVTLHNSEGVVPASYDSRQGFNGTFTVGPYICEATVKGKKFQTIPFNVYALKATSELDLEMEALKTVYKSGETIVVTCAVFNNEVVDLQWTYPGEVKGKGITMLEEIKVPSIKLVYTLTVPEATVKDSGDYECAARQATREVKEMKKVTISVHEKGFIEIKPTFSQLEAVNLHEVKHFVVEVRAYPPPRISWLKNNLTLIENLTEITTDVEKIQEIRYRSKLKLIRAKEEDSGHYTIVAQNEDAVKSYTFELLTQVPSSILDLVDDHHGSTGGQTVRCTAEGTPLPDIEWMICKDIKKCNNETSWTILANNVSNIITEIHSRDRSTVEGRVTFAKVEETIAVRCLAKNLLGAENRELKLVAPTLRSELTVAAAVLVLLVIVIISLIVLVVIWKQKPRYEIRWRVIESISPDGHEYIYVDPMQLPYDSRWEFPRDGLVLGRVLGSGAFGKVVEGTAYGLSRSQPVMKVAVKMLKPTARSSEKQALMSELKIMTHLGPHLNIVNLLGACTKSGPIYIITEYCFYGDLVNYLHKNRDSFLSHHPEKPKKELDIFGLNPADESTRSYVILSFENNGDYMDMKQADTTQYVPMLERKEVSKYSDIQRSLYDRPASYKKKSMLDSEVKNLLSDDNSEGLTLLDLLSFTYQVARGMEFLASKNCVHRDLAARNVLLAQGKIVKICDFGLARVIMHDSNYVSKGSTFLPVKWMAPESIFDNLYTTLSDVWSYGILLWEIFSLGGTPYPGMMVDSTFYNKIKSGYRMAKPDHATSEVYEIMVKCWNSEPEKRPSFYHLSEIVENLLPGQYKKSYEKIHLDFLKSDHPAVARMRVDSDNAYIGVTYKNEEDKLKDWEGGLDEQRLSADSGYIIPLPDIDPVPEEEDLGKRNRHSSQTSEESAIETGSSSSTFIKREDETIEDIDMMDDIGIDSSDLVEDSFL
Assay [5] shares this test system. As to conditions: at 1 µM.
The subject of assay [6] is Platelet-derived growth factor receptor alpha (Homo sapiens), P16234 [T674I]. As to conditions: at 0.1 µM.
For assay [7] the test system is unchanged. As to conditions: at 1 µM.
For assay [8], the system named is Platelet-derived growth factor receptor alpha (Homo sapiens), P16234 [V561D]. As to conditions: at 0.1 µM.
Sequence of Platelet-derived growth factor receptor alpha (Homo sapiens), P16234 [V561D] (P16234 whole entry V561D): as the sequence (P16234 whole entry D842V) above, with V561D, V842D counted along it
Assay [9] has the same test system. As to conditions: at 1 µM.
The target in assay [10] is Platelet-derived growth factor receptor beta (Homo sapiens) (UniProt P09619). As to conditions: at 0.1 µM.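 Note: reported value is the mean percent inhibition of the kinase.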
Sequence of Platelet-derived growth factor receptor beta (Homo sapiens) (P09619 whole entry): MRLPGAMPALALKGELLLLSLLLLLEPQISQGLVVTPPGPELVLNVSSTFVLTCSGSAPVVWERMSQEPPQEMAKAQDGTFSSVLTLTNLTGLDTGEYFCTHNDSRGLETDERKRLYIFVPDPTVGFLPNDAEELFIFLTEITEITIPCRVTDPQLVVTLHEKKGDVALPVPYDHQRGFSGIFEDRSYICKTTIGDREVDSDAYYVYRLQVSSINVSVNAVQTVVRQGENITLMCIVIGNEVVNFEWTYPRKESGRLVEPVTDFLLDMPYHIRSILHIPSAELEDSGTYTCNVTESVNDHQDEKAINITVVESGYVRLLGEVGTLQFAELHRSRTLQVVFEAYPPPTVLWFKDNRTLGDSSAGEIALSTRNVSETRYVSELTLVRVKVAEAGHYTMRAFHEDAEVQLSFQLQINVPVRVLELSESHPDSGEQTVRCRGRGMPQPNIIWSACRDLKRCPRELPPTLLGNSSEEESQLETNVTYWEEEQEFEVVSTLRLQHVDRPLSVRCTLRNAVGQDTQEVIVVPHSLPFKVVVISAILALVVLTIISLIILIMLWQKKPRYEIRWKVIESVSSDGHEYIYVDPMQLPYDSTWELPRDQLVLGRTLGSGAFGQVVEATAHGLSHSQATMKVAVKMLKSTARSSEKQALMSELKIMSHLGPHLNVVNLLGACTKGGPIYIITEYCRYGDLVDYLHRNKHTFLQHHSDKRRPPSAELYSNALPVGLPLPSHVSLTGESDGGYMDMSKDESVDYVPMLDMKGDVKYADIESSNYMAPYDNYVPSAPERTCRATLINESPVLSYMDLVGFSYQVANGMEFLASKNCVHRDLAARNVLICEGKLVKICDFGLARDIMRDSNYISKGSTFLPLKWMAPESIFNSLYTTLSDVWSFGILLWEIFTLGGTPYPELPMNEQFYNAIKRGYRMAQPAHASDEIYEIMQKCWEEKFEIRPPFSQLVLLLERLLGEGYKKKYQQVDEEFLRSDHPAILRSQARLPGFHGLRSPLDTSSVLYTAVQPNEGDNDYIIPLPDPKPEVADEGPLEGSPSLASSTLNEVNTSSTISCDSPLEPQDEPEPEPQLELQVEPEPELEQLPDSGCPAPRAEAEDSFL

Sequence of Platelet-derived growth factor receptor alpha (Homo sapiens) (P16234 whole entry): as the sequence (P16234 whole entry D842V) above, with V842D counted along it
Sequence of Platelet-derived growth factor receptor alpha (Homo sapiens), P16234 [T674I] (P16234 whole entry T674I): as the sequence (P16234 whole entry D842V) above, with T674I, V842D counted along it

Turning to `CN(C)CCOc1ccc(-c2nc(-c3ccncc3)c(-c3ccc4c(c3)CC/C4=N\O)[nH]2)cc1`, the inhibition was found to be 3.72% in [1]; 8.1% in assay [2]; 15.9% in [3]; 0.79% in assay [4]; 3.47% in assay [5]; 3.47% in assay [6]. Also, the inhibition in [7] came out at 8.38%; in assay [8], 2.97%; in [9], 5.35%; in assay [10], 4.84%.

Turning to `COc1ccc(-c2cc3c(N)ncnc3o2)cc1`, the inhibition in assay [1] is 2.3%; in [2] it was -1.4%; in [3] it was 16.5%; in [4], 2.85%; in [5], 9.77%; in [6], 1.44%. For the same molecule, the inhibition in assay [7] was found to be 4.01%; in assay [8], 3.4%; in assay [9] it was 19.1%; in [10] it was 1.93%.

Consider `Nc1nc(-c2cccc(Cl)c2)c(-c2ccc3ncccc3n2)s1`, for which the inhibition in assay [1] came to 2.14%; in assay [2] it was 8.04%; in assay [3] it was 28.3%; in [4], 8.3%; in [5], 40.8%; in [6] it was 5.77%. Also, the inhibition in [7] is 9.67%; in assay [8] it was 9.61%; in [9], 26.7%; in assay [10], 5.64%.

As to `CCn1c(-c2nonc2N)nc2ccccc21`, the inhibition amounted to 4.12% in assay [1]; 6.47% in assay [2]; 8.29% in [3]; 2.53% in assay [4]; 2.64% in assay [5]; 2.43% in assay [6]. Besides, the inhibition in [7] came to 3.19%; in [8], 1.19%; in assay [9] it was 1.67%; in [10], 2.55%.

`COc1cc(/C=N/Nc2ncnc3[nH]ncc23)ccc1O`: the inhibition in assay [1] came to 22.6%; in [2] it was 27.3%; in assay [3], 72.4%; in [4] it was 28.4%; in [5], 80.8%; in assay [6], 3.77%. For the same molecule, the inhibition was 16.5% in assay [7], 25% in assay [8], 76.3% in assay [9] and 21.9% in [10].

Consider `COC(=O)Nc1nc2ccc(Oc3ccc(NC(=O)Nc4cccc(Cl)c4)cc3)cc2[nH]1`, for which the inhibition in assay [1] came to 33.2%; in [2] it was 62.2%; in [3] it was 76.9%; in assay [4], 2.44%; in [5], 8.07%; in assay [6] it was 76.6%. For the same molecule, the inhibition in assay [7] was determined as 85.5%; in assay [8], 74.6%; in assay [9], 92.6%; in assay [10], 12.2%.

As to `COc1cccc(-c2c[nH]c3c(N/N=C/c4ccncc4)ncnc23)c1`, the inhibition was found to be 48.8% in assay [1]; 64% in [2]; 82.8% in assay [3]; 72.2% in [4]; 94.4% in assay [5]; 21.8% in assay [6]. Further, the inhibition in assay [7] amounted to 82.2%; in assay [8] it was 59.7%; in assay [9], 93%; in [10], 55%.

For the molecule `Nc1nc(-c2ccc(F)cc2)c(-c2ccc3ncccc3n2)s1`, the inhibition in assay [1] worked out at 7.29%; in assay [2], 16.9%; in assay [3] it was 51.7%; in [4], 14.4%; in assay [5], 61.6%; in assay [6], 9.38%. Further, the inhibition came out at 11.5% in assay [7], 13.2% in [8], 49.5% in assay [9] and 10.9% in assay [10].

As for `Nc1ncc(-c2cccc(S(N)(=O)=O)c2)c2scc(-c3ccc(F)c(Cl)c3)c12`, the inhibition in assay [1] was 1.44%; in assay [2], 18.9%; in [3], 72.1%; in assay [4], 7.66%; in assay [5], 42.4%; in assay [6] it was 4.52%. Besides, the inhibition is 10.5% in assay [7], 36.8% in assay [8], 78.1% in assay [9] and 14.8% in assay [10].

Take `CNC(=O)c1cccc(C#Cc2cncnc2Nc2ccc(OCc3cccc(F)c3)c(Cl)c2)c1`: the inhibition in [1] was -1.15%; in [2], 5.17%; in assay [3], 17.4%; in [4], -0.74%; in assay [5] it was 2.9%; in [6] it was 1.03%. The inhibition in [7] amounted to 2.59%; in assay [8], 0.66%; in [9] it was 4.6%; in [10] it was 4.41%.

On to `COc1ccc(-c2nn3ncccc3c2-c2ccnc(Nc3ccc4c(c3)OCCO4)n2)cc1`, for which the inhibition is -1.95% in [1]; 6.34% in [2]; 29.6% in [3]; 0.81% in assay [4]; 11.7% in assay [5]; 4.01% in assay [6]. The inhibition in assay [7] came to 15.3%; in [8], 6.6%; in [9], 39.6%; in assay [10] it was 4.03%.

`COc1ccc(-c2cc(-c3c[nH]nc3-c3ccccn3)ccn2)cc1`: the inhibition in [1] worked out at 4.1%; in assay [2] it was 13.7%; in [3], 42.1%; in [4], 14.9%; in assay [5] it was 58.7%; in assay [6] it was 7.15%. The inhibition in assay [7] came to 9.53%; in [8] it was 11.1%; in assay [9] it was 40.6%; in [10], 7.26%.

In the case of `COc1cc2ncn(-c3cc(OCc4ccccc4C(F)(F)F)c(C(=O)N(C)C)s3)c2cc1OC`, the inhibition worked out at 2.19% in [1]; 11% in assay [2]; 39.9% in [3]; 4.06% in assay [4]; 23.9% in [5]; 2.17% in [6]. In addition, the inhibition in assay [7] turned out to be 1.13%; in assay [8], 5.15%; in assay [9] it was 26.5%; in assay [10] it was 6.2%.

With `CC(=O)Nc1cccc(C#Cc2cncnc2Nc2ccc(OCc3cccc(F)c3)c(Cl)c2)c1`, the inhibition turned out to be 6.82% in assay [1]; 8.71% in assay [2]; 15.1% in [3]; 1.39% in [4]; 1.82% in [5]; 5.24% in assay [6]. Besides, the inhibition is 1.24% in assay [7], -4.05% in assay [8], 4.74% in assay [9] and 3.29% in assay [10].

In the case of `CC(C)(CO)CNC(=O)c1ccc2c(c1)/C(=N/Nc1ccc(S(N)(=O)=O)cc1)C(=O)N2`, the inhibition in [1] was 21.6%; in assay [2], 18.7%; in [3] it was 62.5%; in assay [4], 23.2%; in assay [5], 77.3%; in [6] it was -0.15%. The inhibition was found to be 6.93% in assay [7], 15.7% in [8], 65.4% in assay [9] and 38.7% in assay [10].

For the molecule `COc1ccc2[nH]c3c4[nH]c5ccc(OC)cc5c4c4c(c3c2c1)C(=O)NC4=O`, the inhibition in assay [1] turned out to be 11.8%; in assay [2] it was 81.1%; in [3], 83.5%; in [4], 94.8%; in assay [5], 96.3%; in [6], 65.7%. In addition, the inhibition was 94.3% in [7], 93.8% in assay [8], 96.8% in [9] and 78.2% in assay [10].

As to `Clc1ccc(-c2nn3ncccc3c2-c2ccnc(Nc3ccccc3)n2)cc1`, the inhibition is 1.46% in [1]; 6.5% in [2]; 31.3% in [3]; 6.95% in assay [4]; 18.8% in assay [5]; 3.65% in assay [6]. Besides, the inhibition in [7] was 8.75%; in assay [8], 12.4%; in assay [9], 42%; in assay [10], 6.84%.

As for `CC1=C(C(=O)Nc2cc(Cl)c3[nH]ncc3c2)C(c2ccc(C(F)(F)F)cc2)CC(=O)N1` (stereo not given), the inhibition in assay [1] stood at 9.6%; in [2], 4.87%; in assay [3], 8.87%; in assay [4], 2.44%; in assay [5] it was 4.3%; in assay [6], 5.17%. The inhibition in [7] is 7.54%; in [8] it was 4.08%; in assay [9] it was 4.27%; in assay [10], 0.58%.

`CNC(=O)c1cncc(/C=C/c2ccccc2Cl)c1`: the inhibition in assay [1] is 8.03%; in [2] it was 7.6%; in assay [3] it was 19.1%; in assay [4], -1.08%; in assay [5], 4.93%; in assay [6], 2.9%. Also, the inhibition amounted to 2.13% in [7], 4.99% in assay [8], 23.1% in assay [9] and 7.75% in [10].

For `Fc1ccc(-c2nn3ccccc3c2-c2ccncc2)cc1`, the inhibition in assay [1] was 3.5%; in assay [2] it was 1.93%; in assay [3], 5.44%; in assay [4], 1.99%; in assay [5], 5.38%; in [6], 3.28%. Further, the inhibition in assay [7] worked out at 1.29%; in assay [8], 1.28%; in [9], 5.89%; in assay [10], 0.58%.
